Reference: PubChem BioAssay (EPA / NIEHS)
Results filed as inconclusive are left out. Active and inactive are the calls of the source. Rule for the calls: active = hit-call score of the fitted dose curve at least 0.9, where 1 is the maximum; inconclusive = response in the unintended direction; inactive = score below 0.9.

Assay: ACEA_ER_80hr: ACEA Biosciences xCELLigence Real-Time Cell Analysis on Estrogen Receptor Agonism for Proliferation (AID 2282667)
Settings: T47D proliferation, impedance (xCELLigence), 80 h
Protocol: ACEA_ER is a cell-based, single-readout assay that uses T47D, a human breast cell line, with measurements taken at 80 hours after chemical dosing in a 96-well plate, although TO2 (mc0.srcf) used a 384-well plate. Differences in plate size can be ignored given data normalization.ACEA_ER_80hr is one of two assay component(s) measured or calculated from the ACEA_ER assay. It is designed to make measurements of real-time cell-growth kinetics, a form of growth reporter, as detected with electrical impedance signals by Real-Time Cell Electrode Sensor (RT-CES) technology.Data from the assay component ACEA_ER_80hr was analyzed into 1 assay endpoint. This assay endpoint, ACEA_ER_80hr_Positive, was analyzed in the positive analysis fitting direction relative to DMSO as the negative control and baseline of activity. Using a type of growth reporter, measures of the cells for gain-of-signal activity can be used to understand the signaling at the pathway-level as they relate to the gene ESR1. Furthermore, this assay endpoint can be referred to as a primary readout, because this assay has produced multiple assay endpoints where this one serves a signaling function. To generalize the intended target to other relatable targets, this assay endpoint is annotated to the nuclear receptor intended target family, where the subfamily is steroidal.
The xCELLigence system Multi-E-Plate stations were used to measure the time-dependent response to chemicals. Each compound was tested in an eight-point, 1:4 serial dilution series starting at a maximum final concentration of 100 uM. A maximum starting concentration of 0.5% DMSO was present in the 100 uM chemical samples and was diluted along with the test article dilution series. The screen was performed in biological duplicate using two separate, 96-well, E-Plates 96 for each dilution series (n = 2). Positive controls (MG132 and E2) and a negative control (assay media) were tested in quadruplicate on each testing plate. […] Reference compounds were tested with 8 concentrations with 1:5 serial dilutions. All screening was carried out by ACEA Biosciences, Inc. (San Diego, CA). T-47D cells purchased from ATCC were maintained in RPMI1640 media supplemented with 10% characterized fetal bovine serum (FBS). […] Cells were then detached and seeded in E-Plates 96 in assay medium. After overnight monitoring of growth once every hour, compounds were added to […] cells and remained in the medium until the end of the experiment. Cellular responses were then recorded once every 5 min for the first 5 h, and once every hour for an additional 100 h.

Row | Compound | outcome | AC50
1 | O[Si](c1ccccc1)(c1ccccc1)c1ccccc1 | inactive | 
2 | C=C(C)C(=O)OCC(F)(F)C(F)(F)C(F)(F)F | inactive | 
3 | FC(F)(F)C(F)(F)C(F)(F)C(F)(F)C(F)(F)C(F)(F)CC1CO1 (stereo not given) | inactive | 
4 | O=S(=O)(O)C(F)(F)C(F)(F)C(F)(F)C(F)(F)C(F)(F)C(F)(F)C(F)(F)F | inactive | 
5 | CCCCC(CC)COP(=O)(O)OCC(CC)CCCC (stereo not given) | inactive | 
6 | NC(=O)C(F)(F)C(F)(F)C(F)(F)C(F)(F)F | inactive | 
7 | COC(=O)C1CCC(C(=O)OC)CC1 (stereo not given) | inactive | 
8 | CCCCCC=O | inactive | 
9 | C#C[C@]1(O)CC[C@H]2[C@@H]3CCc4cc(OC)ccc4[C@H]3CC[C@@]21C |  | 5.4 nM (active)
10 | [Co] | inactive | 
11 | CC(C)c1ccccc1N | inactive | 
12 | OCC(F)(F)C(F)(F)C(F)(F)C(F)(F)C(F)(F)C(F)(F)F | inactive | 
13 | CC(C)(C)c1ccc(OC2CCCCC2O)cc1 (stereo not given) | inactive | 
14 | FC(F)(F)C(F)(F)C(F)(F)CI | inactive | 
15 | C=CC/C=C/C/C=C/C/C=C/C | inactive | 
16 | OCCCC(F)(F)C(F)(F)C(F)(F)C(F)(F)C(F)(F)C(F)(F)C(F)(F)F | inactive | 
17 | FC(F)(F)C(F)(F)C(F)(F)N(C(F)(F)C(F)(F)C(F)(F)F)C(F)(F)C(F)(F)C(F)(F)F | inactive | 
18 | CC(=O)Nc1ccc(N=Nc2cc(C)ccc2O)cc1 | inactive | 
19 | Cc1ccc(S(=O)(=O)OCC(F)(F)C(F)(F)C(F)(F)C(F)(F)C(F)(F)C(F)F)cc1 | inactive | 
20 | CCc1c(Br)c(Br)c(Br)c(Br)c1Br | inactive | 

Row | Compound | outcome | AC50
21 | FC(F)(F)C(F)(F)C(F)(F)C(F)(F)C(F)(F)CCI | inactive | 
22 | CC(C)=CCCC(C)CCOC(=O)C(C)C (stereo not given) | inactive | 
23 | O=S(=O)(OCC(F)F)C(F)(F)F | inactive | 
24 | CCN(Cc1cccc(S(=O)(=O)O)c1)c1ccc(C(=C2C=CC(=[N+](CC)Cc3cccc(S(=O)(=O)O)c3)C=C2)c2ccc(O)cc2S(=O)(=O)[O-])cc1 | inactive | 
25 | CC(Cc1ccc(O)c(O)c1)C(C)Cc1ccc(O)c(O)c1 (stereo not given) | inactive | 
26 | O=C(O)C(F)(F)C(F)(F)F | inactive | 
27 | CC(CCl)OP(=O)(OC(C)CCl)OC(C)CCl (stereo not given) | inactive | 
28 | OCC(F)(F)C(F)(F)C(F)(F)C(F)(F)C(F)(F)C(F)F | inactive | 
29 | CCCCCCC(C)OC(=O)CCCCC(=O)OC(C)CCCCCC (stereo not given) | inactive | 
30 | CO[Si](OC)(c1ccccc1)c1ccccc1 | inactive | 
31 | OC[C@@H](O)[C@@H](O)[C@H](O)[C@@H](O)CO | inactive | 
32 | O=C(O)C(F)(F)C(F)(F)OC(F)(F)F | inactive | 
33 | FC(F)(F)C(F)(F)C(F)(F)C(F)(F)C(F)(F)C(F)(F)C(F)(F)C(F)(F)F | inactive | 
34 | CCc1ccc(C(c2ccc(CC)cc2)C(Cl)Cl)cc1 | inactive | 
35 | O=P(O)(O)OCCC(F)(F)C(F)(F)C(F)(F)C(F)(F)C(F)(F)C(F)(F)F | inactive | 
36 | CC(C)(C)C(=O)CC(=O)C(F)(F)C(F)(F)C(F)(F)F | inactive | 
37 | O=C(O)C(F)(F)C(F)(F)C(F)(F)C(F)(F)C(F)(F)C(F)(F)C(F)(F)C(F)(F)Cl | inactive | 
38 | FC(F)(F)C(F)(F)C(F)(F)C(F)(F)C(F)(F)C(F)(F)C(F)(F)Br | inactive | 
39 | O=C(O)C(F)(F)C(F)(F)C(F)(F)F | inactive | 
40 | c1ccc(-c2ccccc2-c2ccccc2)cc1 |  | 534 nM (active)
